# The list is not random: actives were taken first. Their share in the collection is about 1.8%.
# CIT2 TOR yeast = modulators of CIT2-GFP expression in yeast, primary screen, S. cerevisiae, GFP fusion, multiplex flow cytometry, MLPCN library | S. cerevisiae CIT2-GFP strain, 3 h; 100 means same as DMSO wells | GFP response vs DMSO, % at 10 µM | actives 0.065% (n = 320,000) | AID 2029, 2009;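 active means GFP response relative to DMSO above a set limit, near the screen mean plus 3 SD, cut at about 150% in these data; inconclusive means Fewer than 70 cells measured for a yeast strain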;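 further: ratio of well median GFP fluorescence to mean of DMSO wells on the plate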
# AGP1-GFP MLPCN = modulators of AGP1-GFP expression in yeast TOR pathway, primary screen, cell-based, multiplex flow cytometry, S. cerevisiae, MLPCN library. 3 h; GFP as percent of DMSO wells. GFP response vs DMSO, % at 10 µM. actives 0.02% (n = 320,000). AID 2066, 2009;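 active means GFP response relative to DMSO above a set limit, near screen average plus 3 SD, cut at about 150% in these data; inconclusive means fewer than 70 cells counted for the yeast strain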;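 further: median GFP channel fluorescence of the gated AGP1 strain per well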
# LAP4 TOR yeast = modulators of LAP4-GFP expression in yeast, primary screen, S. cerevisiae, multiplex flow cytometry, MLPCN library; 3 h; median GFP as percent of DMSO wells; GFP response vs DMSO, % at 10 µM; actives 0.34% (n = 320,000);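 active means GFP response vs DMSO above a set limit, about the screen mean plus 3 SD, cut at about 150% in these data; inconclusive means under 70 cell events counted for the yeast strain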
# Myeloid diff 2 = induction of myeloid progenitor differentiation, primary screen, cell-based, flow cytometry, MLPCN library. ER-HoxA9 myeloid progenitors, lysozyme-GFP differentiation. calls only at 10 µM. actives 1% (n = 360,000);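 active means normalized GFP-positive differentiation at or above the plate's own cutoff, the solvent-only control mean plus 3 SD; inconclusive means no clear call, values can overlap the other calls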;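 further: cells exposed to compound for four days before flow analysis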
# RPL19A TOR yeast = RPL19A-GFP expression modulators in yeast, primary screen, cell-based, S. cerevisiae, multiplex flow cytometry, MLPCN. S. cerevisiae RPL19A-GFP strain, 3 h; hits give low values. percent response vs DMSO, % at 10 µM. actives 0.3% (n = 330,000). AID 2025, 2009;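 active means percent response vs DMSO below 50%; inconclusive means fewer than 70 events counted for the yeast strain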;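 further: median channel GFP fluorescence of the barcoded RPL19A-GFP strain; ratio of sample median GFP to plate DMSO average so 100% = DMSO; lower means less RPL19A-GFP as with rapamycin TOR inhibition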
# MEP2-GFP yeast = modulators of MEP2-GFP levels in yeast, primary screen, S. cerevisiae, multiplex flow cytometry, MLPCN library. S. cerevisiae MEP2-GFP strain, 3 h; 100% = DMSO control level. actives 0.51% (n = 330,000). GFP response vs DMSO, % at 10 µM;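 active means GFP response versus DMSO above a set limit, roughly screen mean plus 3 SD, cut at about 180% in these data; inconclusive means fewer than 70 cells counted for a yeast strain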;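 further: median GFP fluorescence of the barcode-gated MEP2-GFP cells per well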
# * = called active by the depositor; i = inactive; ? = inconclusive; / = no result given; + = active, no number; [ ] = dose if it differs, or a comment.
SMILES,CIT2 TOR yeast,AGP1-GFP MLPCN,LAP4 TOR yeast,Myeloid diff 2,RPL19A TOR yeast,MEP2-GFP yeast
O=C(CCc1nc2ccccc2c(=O)[nH]1)Nc1cc(Cl)ccc1N1CCCCC1,98,100,95,+,100,96
COc1ccc(C(=O)NCCC2=CCCCC2)cc1[N+](=O)[O-],104,94,105,i,105,104
COC(=O)n1c(SC)nc2ccccc21,110,96,93,i,/,106
COc1ccc2ccccc2c1/C=N/Nc1cccc(C(=O)O)c1,92,91,166*,i,102,114
COc1ccccc1C(=O)NCCCNC(=O)c1ccccn1,112,103,93,i,103,103
CC1(C)CC(CC(=O)Nc2ccccc2[N+](=O)[O-])C(=O)O1 (configuration not stated),106,106,111,i,111,112
Cc1ccnc(N/C=C(\C#N)c2nc(-c3cccc(Br)c3)cs2)c1,84,77,123,+,90,115
C[C@]12C=CC(=O)C=C1CC[C@@H]1[C@@H]2[C@@H](O)C[C@@]2(C)[C@H]1CC[C@]2(O)C(=O)COC(=O)CCC(=O)O,?,15,86,?,55,346*[may fluoresce violet]
CN(C)C(=O)CCc1ccc2c3c([nH]c2c1)[C@]1(C)[C@@H](C(=O)N2CCOCC2)C[C@H](CC(=O)NCCCn2ccnc2)C(=O)N1CC3,/,/,/,i,/,/
Cn1cnc([N+](=O)[O-])c1S(=O)(=O)c1cccc(Cl)c1,106,123,110,?,96,177*
O=C(CSc1ccccc1C(=O)N1CCN(c2ccc([N+](=O)[O-])cc2)CC1)N1CCCC1,88,88,94,i,87,95
CN1CCc2c(sc(NC(=O)c3ccc(S(=O)(=O)N4CCCCCC4)cc3)c2C(N)=O)C1,102,103,98,+,103,104
Cc1c(C(=O)Nc2ccc3nc(N4CCOCC4)sc3c2)oc2ccccc12,96,101,111,i,98,102
CSc1nsc(/C=C/Nc2ccc(C)cc2)c1C#N,101,97,100,+,100,105
Oc1ccccc1-c1nnc(COc2ccc(Cl)cc2Cl)o1,106,105,96,+,101,106
Clc1ccc(-c2csc(N/N=C/c3ccco3)n2)cc1,?,?,69,i,26*[may fluoresce violet],596*[may fluoresce violet]
CC(=O)Nc1ccc(NS(=O)(=O)c2cc(Cl)sc2Cl)cc1,121,116,111,i,100,104
O=C(CCc1nnc(Cc2c[nH]c3ccccc23)o1)NCCC1CCCCO1 (configuration not stated),/,/,/,+,/,/
CCS(=O)(=O)Nc1ccc(C2=NN(C(=O)c3ccccc3)C(c3cccs3)C2)cc1 (configuration not stated),95,101,97,i,97,98
COc1cc(OC)cc(C(=O)NCc2cc(C)nc3ccccc23)c1,100,100,95,i,105,109
COc1ccc(-c2c(C(=O)c3ccc(Br)cc3)[nH]c(N)c2C(=O)c2ccccc2)cc1OC,/,/,/,+,/,/

# Compound activity deposited in PubChem BioAssay by NMMLSC.
